Results from PMC10812921, “Transcriptional Coactivator BOB1 (OBF1, OCA-B) Modulates the Specificity of DNA Recognition by the POU-Domain Factors OCT1 and OCT2 in a Monomeric Configuration”.

Tests used:
POU1 (OCT1 POU domain) = POU1 (OCT1 POU domain) (human, UniProt P14859 260-458); assay: EMSA-SELEX-seq; no BOB1; 20 mM Tris-HCl pH 7.6, 140 mM NaCl, 10% glycerol, 0.5 mM EDTA, 0.05% Triton X-100, 0.1 mg/mL BSA, 0.1 mg/mL poly(dI-dC), 5 mM DTT, room temperature, 20 min; high values mean tight binding; settings: protein: recombinant; dsDNA, one strand shown
Summary of the method: (§1)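 Binding preference is reported as the percentage of sequenced 8-mers that match a motif pattern. Tagged POU-domain proteins were made in E. coli BL21, purified under denaturing conditions and renatured. A 30 ng portion was combined with 300 ng of a PCR-amplified double-stranded random 35-nt library, with or without 28 ng coactivator protein, in 20 μL Tris–HCl pH 7.6 binding buffer for 20 min at RT. Complex bands were excised from native 6% PAGE, eluted and PCR-amplified over four rounds before Illumina sequencing.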

POU2 (OCT2 POU domain) = biological target: T1, POU2 (OCT2 POU domain) (human, UniProt P09086 175-386); assay: as above; settings: protein: recombinant; dsDNA, one strand shown
T1 sequence: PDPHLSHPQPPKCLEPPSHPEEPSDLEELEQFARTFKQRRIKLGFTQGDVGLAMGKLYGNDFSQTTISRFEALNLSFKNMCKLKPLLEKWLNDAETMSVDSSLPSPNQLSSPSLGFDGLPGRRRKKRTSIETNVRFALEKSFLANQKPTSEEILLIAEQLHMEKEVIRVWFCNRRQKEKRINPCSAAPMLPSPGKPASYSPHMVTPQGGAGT
Summary of the method: as §1

[1] = biological target: POU1 (OCT1 POU domain);BOB1 (OBF1, OCA-B) (human;human, UniProt P14859;Q16633 260-458;1-256, |); assay: EMSA-SELEX-seq; with BOB1 (ternary complex band); 20 mM Tris-HCl pH 7.6, 140 mM NaCl, 10% glycerol, 0.5 mM EDTA, 0.05% Triton X-100, 0.1 mg/mL BSA, 0.1 mg/mL poly(dI-dC), 5 mM DTT, room temperature, 20 min; high values mean tight binding; settings: protein: recombinant;recombinant; copies: 1;1; dsDNA, one strand shown
Summary of the method: as §1

[2] = biological target: T2, POU2 (OCT2 POU domain);BOB1 (OBF1, OCA-B) (human;human, UniProt P09086;Q16633 175-386;1-256, |); assay: as above; settings: protein: recombinant;recombinant; copies: 1;1; dsDNA, one strand shown
T2 sequence 1: T1 sequence
T2 sequence 2: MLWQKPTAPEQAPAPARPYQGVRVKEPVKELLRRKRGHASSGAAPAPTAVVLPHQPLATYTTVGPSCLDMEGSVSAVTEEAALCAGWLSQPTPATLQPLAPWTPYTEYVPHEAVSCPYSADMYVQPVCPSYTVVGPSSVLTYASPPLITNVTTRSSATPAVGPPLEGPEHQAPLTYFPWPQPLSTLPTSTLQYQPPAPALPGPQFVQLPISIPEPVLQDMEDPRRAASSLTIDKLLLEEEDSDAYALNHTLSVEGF
Summary of the method: as §1

POU1 (OCT1 POU domain), sequence (P14859 260-458): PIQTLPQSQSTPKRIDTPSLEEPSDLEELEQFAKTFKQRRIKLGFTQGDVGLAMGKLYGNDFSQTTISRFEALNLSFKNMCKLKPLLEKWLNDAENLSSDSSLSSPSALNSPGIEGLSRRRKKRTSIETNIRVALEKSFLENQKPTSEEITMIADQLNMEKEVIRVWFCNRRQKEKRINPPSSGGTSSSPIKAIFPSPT

Row | Sequence | binding signal (POU1 (OCT1 POU domain)) | binding signal (POU2 (OCT2 POU domain)) | binding signal [1] | binding signal [2]
1 | ATGAAAAA | 0.149 % of ANNNNAAN 8-mers | 0.123 % of ANNNNAAN 8-mers | 0.204 % of ANNNNAAN 8-mers | 0.121 % of ANNNNAAN 8-mers
2 | ATCATAAT | 0.131 % of ANNNNAAN 8-mers | 0.164 % of ANNNNAAN 8-mers | 0.0706 % of ANNNNAAN 8-mers | 0.0636 % of ANNNNAAN 8-mers
3 | AAGGTAAA | 0.108 % of ANNNNAAN 8-mers | 0.109 % of ANNNNAAN 8-mers | 0.144 % of ANNNNAAN 8-mers | 0.0933 % of ANNNNAAN 8-mers
4 | AATATAAG | 0.101 % of ANNNNAAN 8-mers | 0.123 % of ANNNNAAN 8-mers | 0.0886 % of ANNNNAAN 8-mers | 0.0966 % of ANNNNAAN 8-mers
5 | ACTCTAAG | 0.0214 % of ANNNNAAN 8-mers | 0.0224 % of ANNNNAAN 8-mers | 0.0258 % of ANNNNAAN 8-mers | 0.0206 % of ANNNNAAN 8-mers
6 | ACGGGAAA | 0.0492 % of ANNNNAAN 8-mers | 0.0564 % of ANNNNAAN 8-mers | 0.0496 % of ANNNNAAN 8-mers | 0.0586 % of ANNNNAAN 8-mers
7 | ACGTTAAG | 0.037 % of ANNNNAAN 8-mers | 0.0414 % of ANNNNAAN 8-mers | 0.039 % of ANNNNAAN 8-mers | 0.0405 % of ANNNNAAN 8-mers
8 | ATGCAAAT | 5.32 % of ANNNNAAN 8-mers | 5.41 % of ANNNNAAN 8-mers | 8.18 % of ANNNNAAN 8-mers | 12.6 % of ANNNNAAN 8-mers
9 | ACTAAAAT | 0.0805 % of ANNNNAAN 8-mers | 0.0714 % of ANNNNAAN 8-mers | 0.0663 % of ANNNNAAN 8-mers | 0.0528 % of ANNNNAAN 8-mers
10 | AGGGGAAA | 0.101 % of ANNNNAAN 8-mers | 0.0794 % of ANNNNAAN 8-mers | 0.109 % of ANNNNAAN 8-mers | 0.0826 % of ANNNNAAN 8-mers
11 | AGTTAAAC | 0.0461 % of ANNNNAAN 8-mers | 0.0593 % of ANNNNAAN 8-mers | 0.0499 % of ANNNNAAN 8-mers | 0.0553 % of ANNNNAAN 8-mers
12 | AATGCAAG | 0.0671 % of ANNNNAAN 8-mers | 0.0512 % of ANNNNAAN 8-mers | 0.0749 % of ANNNNAAN 8-mers | 0.0644 % of ANNNNAAN 8-mers
13 | ATCTAAAA | 0.0564 % of ANNNNAAN 8-mers | 0.0524 % of ANNNNAAN 8-mers | 0.0535 % of ANNNNAAN 8-mers | 0.0669 % of ANNNNAAN 8-mers
14 | ACCCAAAT | 0.0477 % of ANNNNAAN 8-mers | 0.0391 % of ANNNNAAN 8-mers | 0.0753 % of ANNNNAAN 8-mers | 0.0355 % of ANNNNAAN 8-mers
15 | AGTCCAAA | 0.0256 % of ANNNNAAN 8-mers | 0.0299 % of ANNNNAAN 8-mers | 0.0332 % of ANNNNAAN 8-mers | 0.0281 % of ANNNNAAN 8-mers
16 | ACCTTAAC | 0.0118 % of ANNNNAAN 8-mers | 0.0173 % of ANNNNAAN 8-mers | 0.0152 % of ANNNNAAN 8-mers | 0.0149 % of ANNNNAAN 8-mers
17 | ACATCAAC | 0.0172 % of ANNNNAAN 8-mers | 0.0253 % of ANNNNAAN 8-mers | 0.0211 % of ANNNNAAN 8-mers | 0.0281 % of ANNNNAAN 8-mers
18 | AACTCAAC | 0.0168 % of ANNNNAAN 8-mers | 0.0288 % of ANNNNAAN 8-mers | 0.0172 % of ANNNNAAN 8-mers | 0.0182 % of ANNNNAAN 8-mers
19 | AAACGAAA | 0.0568 % of ANNNNAAN 8-mers | 0.0558 % of ANNNNAAN 8-mers | 0.0644 % of ANNNNAAN 8-mers | 0.052 % of ANNNNAAN 8-mers
20 | ACGTTAAC | 0.024 % of ANNNNAAN 8-mers | 0.0316 % of ANNNNAAN 8-mers | 0.0234 % of ANNNNAAN 8-mers | 0.0289 % of ANNNNAAN 8-mers
21 | ATTAGAAG | 0.0786 % of ANNNNAAN 8-mers | 0.101 % of ANNNNAAN 8-mers | 0.0585 % of ANNNNAAN 8-mers | 0.066 % of ANNNNAAN 8-mers
22 | ATTACAAG | 0.0515 % of ANNNNAAN 8-mers | 0.0875 % of ANNNNAAN 8-mers | 0.048 % of ANNNNAAN 8-mers | 0.0413 % of ANNNNAAN 8-mers
23 | ACAGGAAG | 0.0343 % of ANNNNAAN 8-mers | 0.038 % of ANNNNAAN 8-mers | 0.0332 % of ANNNNAAN 8-mers | 0.0396 % of ANNNNAAN 8-mers
24 | AAGCCAAC | 0.0137 % of ANNNNAAN 8-mers | 0.0161 % of ANNNNAAN 8-mers | 0.0109 % of ANNNNAAN 8-mers | 0.0107 % of ANNNNAAN 8-mers
